Where “and” joins values, the source holds several entries; their conditions need not be identical. Equal values may be shown once. Inconclusive results are not listed. Values without a mark were called inactive. Calls of active or inactive are those of the source. Unless noted, calls come from the whole dose curve.

The nature of assay [1]: qHTS assay to identify small molecule agonists of the vitamin D receptor (VDR) signaling pathway - cell viability counter screen (AID 743224; active = well fitted curve in the direction sought with a large enough effect in the repeat runs; an effect the other way counts as inactive or inconclusive; note: nearly all actives have a fitted effect of over 50% in size; note: potency is the fitted concentration of half-maximal effect). Summed up: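 Viability is measured in the same wells as the VDR-bla reporter assay: after 16 h compound treatment and 2 h substrate loading, CellTiter-Glo is added and luminescence read 30 min later.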
(In qHTS, concentration-response curves come from the screen itself.)

Assay [2] is described as follows: qHTS assay to identify small molecule agonists of the NFkB signaling pathway - cell viability counter screen (AID 1159515). Note: series mostly up to about 61 µM; % is set by controls: 0 for no effect and ±100 for the full control effect; nearly all actives have a fitted effect of over 55% in size. Summed up:
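Multiplexed viability readout: after the 5 hr compound exposure and 1.5 hr FRET substrate step, CellTiter-Glo reagent went into the same NFkB-bla ME-180 wells; ATP luminescence was measured after 30 min at room temperature.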

Assay [3] in a line: qHTS assay to identify small molecule agonists of the endoplasmic reticulum stress response signaling pathway (AID 1159516; active = well fitted activation curve with a large enough effect in the signal ratio in the repeat runs, not every such curve was filed as active; the % refers to the signal ratio; note: % is set by controls: 0 for no effect and ±100 for the full control effect). Summed up: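 Tox21 10K library screened in quantitative HTS format on ESRE-bla HeLa cells, a beta-lactamase reporter under ER stress response element control; 5 hr treatment, FRET read.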
A short description of assay [4]: qHTS assay to identify small molecule agonists of the endoplasmic reticulum stress response signaling pathway - cell viability counter screen (AID 1159517). Note: series mostly up to about 61 µM; % is set by controls: 0 for no effect and ±100 for the full control effect; nearly all actives have a fitted effect of over 50% in size. Summed up: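 ESRE-bla HeLa cells, 1,500 per well, seeded overnight then treated with compounds for 5 hr at 37 C. After the beta-lactamase read, viability in the same wells is measured by CellTiter-Glo luminescence after 30 min at room temperature.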

Assay [5] deals with Nuclear receptor ROR-gamma (Homo sapiens) (UniProt P51449). Kind of assay: qHTS assay to identify small molecule antagonists of the retinoid-related orphan receptor gamma (ROR-gamma) signaling pathway (AID 1159521; active = well fitted curve in the direction sought with a large enough effect in the repeat runs; an effect the other way counts as inactive or inconclusive; note: potency is the fitted concentration of half-maximal effect; nearly all actives have a fitted effect of over 50% in size). Summed up: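 RORγ antagonism is scored from reduced reporter luminescence in Tet-on CHO cells. Induction used 1 uM final doxycycline hyclate for 16 h at 37 C, following a 2 h compound exposure.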

Assay [6] can be described thus: qHTS assay to identify small molecule agonists of the AP-1 signaling pathway (AID 1159526). Note: % is set by controls: 0 for no effect and ±100 for the full control effect.
Assay [7] can be described thus: qHTS assay to identify small molecule agonists of the AP-1 signaling pathway - cell viability counter screen (AID 1159525). Note: nearly all actives have a fitted effect of over 55% in size. Summed up: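 AP-1-bla ME-180 cells in Opti-MEM with 0.5% dialyzed FBS, compound exposure 5 h at 37 C in 15-point titration. Viability read in the same wells as ATP content by CellTiter-Glo luminescence, normalised to tetra-n-octylammonium bromide and DMSO controls.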

Assay [8] in a line: qHTS assay to identify small molecule antagonists of the vitamin D receptor (VDR) signaling pathway - cell viability counter screen (AID 743225; active = well fitted curve in the direction sought with a large enough effect in the repeat runs; an effect the other way counts as inactive or inconclusive; note: % is set by controls: 0 for no effect and ±100 for the full control effect; nearly all actives have a fitted effect of over 50% in size). Summed up: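 Cells (VDR-UAS-bla HEK 293T) are plated, rested 4 h at 37C, dosed with compound and 3 nM final 1-alpha,25-dihydroxy vitamin D3, and incubated 16 h. Viability is taken from CellTiter-Glo luminescence in the reporter wells.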

Assay [9] in a line: qHTS assay to identify small molecule antagonists of the retinoid-related orphan receptor gamma (ROR-gamma) signaling pathway - cell viability counter screen (AID 1159520; active = well fitted curve in the direction sought with a large enough effect in the repeat runs; an effect the other way counts as inactive or inconclusive; note: nearly all actives have a fitted effect of over 50% in size; note: potency is the fitted concentration of half-maximal effect). Summed up:
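Tet-on ROR gamma CHO cells were given compounds for 2 hr, then doxycycline hyclate at 1 uM final, and incubated 16 hr at 37 C. Viability was measured as ATP content by CellTiter-Glo luminescence.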

Assay [10] addresses Retinoic acid receptor RXR-alpha (Homo sapiens) (UniProt P19793). The assay can be described thus: qHTS assay to identify small molecule agonists of the RXR signaling pathway (AID 1159527). For activation: % is set by controls: 0 for no effect and ±100 for the full control effect. Note: nearly all actives have a fitted effect of over 35% in size. Note: potency is the fitted concentration of half-maximal effect. Summed up:
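qHTS of the Tox21 10K library in GeneBLAzer RXR-alpha HEK 293T cells carrying a beta-lactamase reporter […]; 16 hr treatment, 9-cis retinoic acid as agonist control, FRET read-out.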

Retinoic acid receptor RXR-alpha (Homo sapiens), sequence (P19793 whole entry, looked up): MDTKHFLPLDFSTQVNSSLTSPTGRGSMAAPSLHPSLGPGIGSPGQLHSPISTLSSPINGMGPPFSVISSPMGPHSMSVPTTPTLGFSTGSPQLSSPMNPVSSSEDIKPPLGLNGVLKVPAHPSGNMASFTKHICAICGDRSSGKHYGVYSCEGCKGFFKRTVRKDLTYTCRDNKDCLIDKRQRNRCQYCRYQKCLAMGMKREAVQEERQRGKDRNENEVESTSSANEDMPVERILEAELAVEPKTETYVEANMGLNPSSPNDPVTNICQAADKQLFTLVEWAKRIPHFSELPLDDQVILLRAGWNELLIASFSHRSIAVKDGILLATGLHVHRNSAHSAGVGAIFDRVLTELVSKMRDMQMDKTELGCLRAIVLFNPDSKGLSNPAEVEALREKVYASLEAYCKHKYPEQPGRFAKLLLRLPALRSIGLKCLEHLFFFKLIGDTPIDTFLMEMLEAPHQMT

As for `Cc1nn(C)c(Oc2ccccc2)c1/C=N/OCc1ccc(C(=O)OC(C)(C)C)cc1`, the Potency in [1] was 0.0123 µM (active); in assay [5], 0.486 µM (active). The Potency result in [2], in [3], in assay [4] and in assay [6] was “inactive” in each case.
With `CCc1c(C(=O)NN2CCCCC2)nn(-c2ccc(Cl)cc2Cl)c1-c1ccc(Br)cc1`, the Potency in assay [1] is 19.5 µM (active); in assay [5], 54.5 µM (active). Moreover, the Potency result in assay [2], in assay [3], in [4], in [7] and in assay [6] was “inactive” throughout.
Regarding `CCOC(=O)COC(=O)c1cc(Oc2ccc(C(F)(F)F)cc2Cl)ccc1[N+](=O)[O-]`, the Potency result in assay [1], in [8], in [2], in assay [3], in [4] and in assay [9] was “inactive” throughout. Also, in assay [6], the Potency entry was “inactive”. Moreover, the Potency in assay [10] is 24.5 µM (active).
`CCN(CC)c1ccc(C(=C2C=CC(=[N+](CC)CC)C=C2)c2cc(S(=O)(=O)O)ccc2S(=O)(=O)[O-])cc1`: the Potency result in assay [1], in assay [8], in [2], in assay [3], in [4] and in assay [6] was “inactive” throughout. In addition, the Potency entry in assay [10] is “inactive”. Further, the Potency in assay [9] is 13.3 µM (active).
For the molecule `COc1cc2nc(Cl)nc(N)c2cc1OC`, the Potency result in assay [1], in [8], in assay [2], in [3], in [4] and in assay [7] was “inactive” throughout. The Potency entry in [6] and in assay [10] was “inactive” throughout.
For `C=CC(=O)OCCOCCOCCOCCOC(=O)C=C`, the Potency result in [2], in [3], in assay [4] and in [7] was “inactive” throughout. In addition, the Potency in [5] is 12.3 µM (active) and 8.56 µM (active).
Take `CN1CCC(=C2c3ccccc3Sc3ccccc32)CC1`: the Potency result in assay [1], in assay [8], in assay [2], in [3], in assay [4] and in assay [7] was “inactive” in each case. Also, the Potency in [5] is 29.8 µM (active).
With `Nc1ncn([C@H]2C[C@H](O)[C@@H](CO)O2)c(=O)n1`, the Potency result in [1], in assay [2], in assay [3], in [4] and in assay [9] was “inactive” throughout.
Regarding `CCOC(=O)C1=C[C@]2(CC)CCCN3CCc4c(n1c1ccccc41)[C@@H]32`, the Potency entry in [1], in assay [8], in assay [2], in assay [3], in assay [4] and in assay [9] was “inactive” each time. Besides, the Potency entry in assay [10] was “inactive”.
In the case of `CC(CSC(=O)c1ccccc1)C(=O)N1C[C@@H](Sc2ccccc2)C[C@H]1C(=O)O` (stereo partly drawn), the Potency entry in assay [1], in [2], in assay [3] and in assay [4] was “inactive” throughout. Moreover, in [7], the viability change, negative = cytotoxic is -2.27% [at 15.8 µM]. For the same molecule, the results for the activation in assay [6] and in assay [10] were 17.2% [at 15.8 µM] and -12.9% [at 15.8 µM], respectively.
